Dicer processing: blocks human Dicer maturation of pre-miR-21. cat-ELCCA pre-miR-21 Dicer processing, chemiluminescence; active compounds read high. Q9UPY3. actives 6% (n = 47,000). z-score at 25 µM; in the data active = z-score above about 3, passing the limit was not always enough;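 also: plate controls were vehicle for no effect and no enzyme for full effect; higher signal means more uncleaved substrate so more Dicer inhibition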
Target sequence (Q9UPY3 whole entry, looked up): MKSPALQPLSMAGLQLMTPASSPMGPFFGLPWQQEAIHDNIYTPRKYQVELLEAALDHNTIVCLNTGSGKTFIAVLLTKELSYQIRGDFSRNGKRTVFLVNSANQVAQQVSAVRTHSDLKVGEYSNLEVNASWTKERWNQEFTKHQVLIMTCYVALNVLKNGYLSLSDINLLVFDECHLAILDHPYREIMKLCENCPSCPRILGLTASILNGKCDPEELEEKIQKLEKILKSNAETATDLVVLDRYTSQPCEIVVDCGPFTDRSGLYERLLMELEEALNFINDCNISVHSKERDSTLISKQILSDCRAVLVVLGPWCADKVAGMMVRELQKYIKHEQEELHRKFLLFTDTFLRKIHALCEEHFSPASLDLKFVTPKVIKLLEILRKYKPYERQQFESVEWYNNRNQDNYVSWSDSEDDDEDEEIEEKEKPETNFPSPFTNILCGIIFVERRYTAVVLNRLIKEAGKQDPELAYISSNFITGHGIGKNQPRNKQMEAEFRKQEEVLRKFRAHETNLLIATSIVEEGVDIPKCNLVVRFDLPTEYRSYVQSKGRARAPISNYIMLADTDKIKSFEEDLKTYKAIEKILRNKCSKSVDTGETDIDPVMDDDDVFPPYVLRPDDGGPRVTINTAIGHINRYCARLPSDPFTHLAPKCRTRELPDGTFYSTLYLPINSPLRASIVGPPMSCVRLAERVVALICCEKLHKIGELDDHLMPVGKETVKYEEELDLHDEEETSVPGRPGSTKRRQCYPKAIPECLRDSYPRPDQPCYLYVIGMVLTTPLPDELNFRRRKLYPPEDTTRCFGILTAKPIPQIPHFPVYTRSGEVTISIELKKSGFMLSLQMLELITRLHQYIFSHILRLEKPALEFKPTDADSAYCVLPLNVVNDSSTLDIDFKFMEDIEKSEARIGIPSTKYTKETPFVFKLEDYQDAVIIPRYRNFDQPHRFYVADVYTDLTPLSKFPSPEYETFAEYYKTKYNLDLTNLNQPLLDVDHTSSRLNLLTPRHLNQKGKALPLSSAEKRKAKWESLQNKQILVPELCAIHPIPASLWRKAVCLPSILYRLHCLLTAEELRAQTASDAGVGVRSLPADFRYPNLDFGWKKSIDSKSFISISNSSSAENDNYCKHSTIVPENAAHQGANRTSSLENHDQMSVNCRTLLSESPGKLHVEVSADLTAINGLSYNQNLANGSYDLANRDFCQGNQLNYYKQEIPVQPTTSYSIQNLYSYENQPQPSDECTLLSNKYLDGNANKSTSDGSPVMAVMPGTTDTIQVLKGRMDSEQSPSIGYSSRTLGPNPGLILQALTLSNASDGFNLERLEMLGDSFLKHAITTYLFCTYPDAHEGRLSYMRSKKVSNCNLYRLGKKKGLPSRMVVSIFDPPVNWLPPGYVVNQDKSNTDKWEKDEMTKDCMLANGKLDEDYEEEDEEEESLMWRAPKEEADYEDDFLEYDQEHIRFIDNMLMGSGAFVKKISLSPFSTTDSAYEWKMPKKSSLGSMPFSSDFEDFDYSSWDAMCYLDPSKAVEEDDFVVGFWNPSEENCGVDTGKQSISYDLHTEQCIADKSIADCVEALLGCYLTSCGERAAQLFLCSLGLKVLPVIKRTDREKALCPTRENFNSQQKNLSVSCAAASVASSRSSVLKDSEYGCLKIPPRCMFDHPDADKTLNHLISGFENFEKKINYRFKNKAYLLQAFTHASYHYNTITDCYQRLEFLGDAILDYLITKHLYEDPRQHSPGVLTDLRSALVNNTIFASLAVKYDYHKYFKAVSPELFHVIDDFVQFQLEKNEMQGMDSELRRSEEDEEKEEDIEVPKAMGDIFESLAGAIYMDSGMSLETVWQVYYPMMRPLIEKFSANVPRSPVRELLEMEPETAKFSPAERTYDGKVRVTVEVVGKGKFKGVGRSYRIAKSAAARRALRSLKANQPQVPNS
* hit, by the source's call. Shown is part of a subset that was picked to be rich in hits.

SMILES	Dicer processing
CC(=O)n1c(-c2ccc(C)cc2)cc(-c2ccc(C)cc2)c(C#N)c1=O	3.36*
O=C(Cn1c(-c2cncs2)nc2ccccc21)Nc1ccccc1Cl	0.04
O=c1c(Cc2ccc(Cl)c(Cl)c2)c(-c2ccccc2)sc2ccccc12	-0.98
CC1CCc2c(sc3ncn(CC(=O)O)c(=O)c23)C1 (centres undefined)	2.92
Cc1[nH]nc(-c2ccc(O)c(C)c2O)c1Oc1ccccc1	3.1*
Cn1c(NCCCO)nc2c1c(=O)n(Cc1ccc(Cl)cc1)c(=O)n2C	2.37
COc1ccc(N2C(=O)C3C(c4ccccc4Cl)OC4(C(=O)c5ccccc5C4=O)C3C2=O)cc1 (centres undefined)	-0.76
COC(=O)C(C)N(C#N)c1nc(C)cc(C)n1 (centres undefined)	5.96*
O=S(=O)(c1ccc(F)cc1)N1CCC(N2CCCC2)CC1	2.33
CSC/C(N)=N/S(=O)(=O)c1ccc(Cl)cc1	0.22
Cc1cc(C)nc(SCC(=O)Nc2ncccn2)n1	1.11
O=C(CSc1nc2ccccc2nc1N1CCOCC1)Nc1cccc(Br)c1	3.24*
CC1(C)C2=CC3(C)N(CC(=O)N2c2ccccc21)c1ccccc1C3(C)C (centres undefined)	2.48
O=C(NCc1ccc(-n2cccn2)cc1)c1cnn2c1NC(c1ccco1)CC2C(F)(F)F (centres undefined)	1.75
Cc1ccc(/C=C2\NC(=S)NC2=O)cc1	4.74*
COCc1cc(=O)[nH]c2c1c(C)nn2C	1.67
CCC(C)NC(=O)CN1C(=O)c2ccccc2S1(=O)=O (centres undefined)	0.07
COc1ccc(-c2nnc3c4ccccc4c(C)nn23)cc1S(=O)(=O)NC(C)C	5.04*
CC1(C)CC(=O)C=C(SCc2ccc(Cl)cc2)S1	4.02*
c1ccc2[nH]c(SN3CCCCC3)nc2c1	0.8
Cc1c(Br)c([N+](=O)[O-])nn1CC(=O)NCCCN1CCOCC1	-0.49
Cc1noc(NC(=O)c2ccc(C(F)(F)F)cc2)c1[N+](=O)[O-]	4.62*
Cn1c(=O)c2c(nc(NCCCn3ccnc3)n2Cc2ccc(F)cc2)n(C)c1=O	3.45*
NC(=O)c1ccc([N+](=O)[O-])cc1C(N)=O	1.31
CC1=C(C(=O)OC(C)C)C(c2ccccc2OC(C)C)C2=C(CCCC2=O)N1 (centres undefined)	-0.52
SMILES	Dicer processing
Nc1ccc(-c2nc3ccccc3[nH]2)cc1	-0.71
CCn1nc(C)cc1-c1nnc(SCC(=O)c2ccccc2)n1-c1ccc(Cl)cc1	0.3
Cc1c(Cc2c(F)cccc2Cl)c(=O)oc2cc(OC(=O)c3ccco3)ccc12	0.42
CCCN1C2=C(C(=O)CC(C)(C)C2)C(c2ccc(O)cc2)C2=C1CC(C)(C)CC2=O	-0.32
CCOC(=O)c1cc2cccc([N+](=O)[O-])c2[nH]1	-0.11
C=CCOC(=O)COc1ccc2c(c1)oc(=O)c1ccccc12	0.38
CCOC(=O)c1cnc(Nc2cccc(Cl)c2)nc1C(F)(F)F	1
O=c1c2cnn(-c3ccccc3)c2ncn1/N=C/c1ccc(Cl)cc1	0.07
Cc1cccc(Cl)c1NC(=S)NCc1ccc(C#N)cc1	0.95
CC(C)c1ccc(C2C(C#N)=C(N)Oc3cc(O)ccc32)cc1 (centres undefined)	4.93*
N#CCCS(=O)(=O)c1ccccc1F	0.61
CCN(CC)C(=O)Cn1cc(C(=O)c2ccco2)c2ccccc21	-0.38
Clc1ccc2sc(Sc3ccccc3)nc2c1	-0.68
CCOC(=O)C1=C(C)Nc2nnnn2C1c1ccc(OCc2ccccc2)c(OC)c1 (centres undefined)	2.85
C=CCSc1nc2c(c(/C=C/c3ccccc3)c1C#N)CCC2	-0.68
COc1cc(C(Nc2cc(C)ccn2)c2ccc3cccnc3c2O)ccc1O (centres undefined)	11.1*
Cn1nccc1NC(=S)Nc1ccc(Cl)cc1	4.01*
CC(C)(C)c1ccc(-c2nnc3n2N=C(c2ccccc2O)CS3)cc1	1.17
COc1ccc(C2Oc3c(OC)cccc3C3CC(c4cc(OC)ccc4O)=NN32)cc1 (centres undefined)	0.44
COc1ccc(OC2C(=O)N(Cc3ccc4c(c3)OCO4)C2c2ccc3c(c2)OCO3)cc1 (centres undefined)	1.57
NNC(=O)c1oc2nc(-c3ccc(Cl)cc3)cc(-c3ccccc3)c2c1N	-2.89
Cc1ccc(S(=O)(=O)c2c(C)cc(C)cc2C)cc1	-1.09
O=C(Cn1nnc2sc3c(c2c1=O)CCCC3)Nc1ccc(Cl)cc1	-0.06
O=[N+]([O-])c1ccc(Oc2ccc(Cl)cc2Cl)cc1C(F)(F)F	0.22
COC(=O)c1sc(-c2ccc(Cl)cc2)cc1NC(=O)C(F)(F)F	0.16
SMILES	Dicer processing
CN1c2ccccc2C(=O)/C(=N\Nc2ccccc2F)S1(=O)=O	-1.02
O=C(c1nn2c(c1Cl)NC(c1ccccc1)CC2C(F)(F)F)N1CCCCC1 (centres undefined)	5.56*
O=C1c2ccccc2NC(c2ccc3c(c2)OCO3)N1Cc1ccccc1 (centres undefined)	3.43*
O=C(OCc1ccc2c(c1)OCO2)OCc1ccc2c(c1)OCO2	-0.25
CCOC(=O)c1cc(C#N)c(Nc2cccc(Cl)c2)nc1C(F)(F)F	-1.29
CC1=C(C(=O)OC(C)C)C(c2ccccc2Cl)C2=C(CC(c3ccccc3)CC2=O)N1 (centres undefined)	2.98
Cc1onc(-c2ccccc2)c1C(=O)n1cccc1	-0.05
O=C(C1CCCCC1)N(c1ccc2oc(=O)sc2c1)S(=O)(=O)c1cccs1	3.72*
Cc1[nH]c2[nH]n(-c3ccccc3)c(=O)c2c(=O)c1CCC(C)C	-0.07
COc1ccc(O)c(C2=NN3C(C2)c2cc(Br)ccc2OC3c2ccncc2)c1 (centres undefined)	13.1*
CC(c1ccccc1)C1CC(=O)N(Cc2ccco2)C1=O (centres undefined)	1.92
COc1cccc(C2CC(c3ccccc3)=NN2C(=O)CCCC(=O)O)c1OC (centres undefined)	0.83
COc1ccc2c(c1)c(C(=O)CNc1nccs1)c(C)n2C	6.63
O=C(c1ccco1)c1cn(CCOc2ccc(F)cc2)c2ccccc12	1.61
C/S(=N/C(=O)Nc1ccc(OC(F)(F)F)cc1)c1ccc(OC(=O)c2ccc(Cl)cc2)cc1 (centres undefined)	-0.24
O=C(c1ccncc1)N1CCN(Cc2ccc3c(c2)OCO3)CC1	0.43
COc1cc(C2C(C(=O)OCc3ccccc3)=C(C)N=C3SCCC(=O)N32)ccc1OC(C)=O (centres undefined)	2.03
C=C(C)c1cccc(C(C)(C)NC(=O)NCCc2ccccc2)c1	1.2
Cc1cc(C)c(S(=O)(=O)Nc2cc(Cl)c3oc(=O)sc3c2)c(C)c1	12.4*
CCCN1CCCC(NC(=S)Nc2ccc(Br)cc2C)C1 (centres undefined)	1.24
c1ccc(-c2nn3c(-c4ccccc4)nnc3s2)cc1	-0.02
COc1ccc(-c2csc3nc(C)oc(=O)c23)cc1OC	2.08
COC(=O)c1ccccc1NC(=S)OC	0.06
Cc1nn2c3ccccc3n(C)c2c1C(N)=O	0.83
CCOC(=O)c1nnn2c1nc(Sc1nnc(-c3ccncc3)n1C)c1ccccc12	-2.13
SMILES	Dicer processing
CCOC(=O)c1c(NC(=O)Nc2cccc(Cl)c2)sc2c1C(C(=O)OCC)CC2 (centres undefined)	-2.83
CCc1cccc(C)c1N1C(=O)CCCC1=O	-1.13
C=CCN1C(=O)C(O)(CC(=O)c2ccc(C(C)C)cc2)c2cc(Br)ccc21 (centres undefined)	2.48
CC(C)(C)NC(=S)NC1CCN(Cc2ccccc2)CC1	0.92
N#C/C(=N\Nc1ccc(C(F)(F)F)cc1)S(=O)(=O)c1cccs1	-0.7
CCOC(=O)c1sc(NC(=O)C(F)(F)F)c(C(=O)OCC)c1C	-2.6
COC(=O)c1sc2nc(C(OC)OC)ccc2c1N	0.4
CC(C)NC(=O)CSc1nnc(-c2ccc3ncccc3c2)n1C	3.1*
CC(C)(C)Nc1nc(Oc2ccc(=O)n(-c3ccccc3)n2)nc(N2CCOCC2)n1	-0.55
